Screening results: PubChem BioAssay, National Center for Advancing Translational Sciences (NCATS)
Rows were chosen to be rich in hits. Some 4% of all compounds tested hit in one or more screens of this group.
TRHR PAM: TRH receptor (human) allosteric enhancement | TRHR cells, fluo-8 calcium fluorescence, EC20 TRH enhancement | enhancement, % at 2 µM | hit rate 0.66% among 360,000; in the data active = enhancement above about 30%; also: 0% is about no effect
Target sequence (P34981 whole entry, looked up): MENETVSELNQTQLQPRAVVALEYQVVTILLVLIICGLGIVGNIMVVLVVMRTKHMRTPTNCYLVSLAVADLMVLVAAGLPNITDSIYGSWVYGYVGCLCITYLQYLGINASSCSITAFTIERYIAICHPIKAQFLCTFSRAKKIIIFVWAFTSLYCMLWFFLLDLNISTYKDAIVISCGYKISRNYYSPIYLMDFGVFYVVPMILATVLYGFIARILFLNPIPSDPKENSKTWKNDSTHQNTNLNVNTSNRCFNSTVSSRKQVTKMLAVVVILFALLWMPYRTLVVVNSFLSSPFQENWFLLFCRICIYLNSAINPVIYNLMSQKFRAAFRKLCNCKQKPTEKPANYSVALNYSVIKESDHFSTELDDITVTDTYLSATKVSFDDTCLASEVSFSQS
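Enhancer read-out: after compound pinning and an initial kinetic agonist-mode read, an EC20 of TRH (10 nM final) was injected and fluo-8 calcium signal (Ex 480/Em 530) followed at 1 s/cycle for 100 cycles in TRHR-expressing cells.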
D1 antag: human D1 dopamine receptor antagonism; hit rate 3.2% among 360,000; AID 504652; HEK293 TREx D1 cells, calcium flux, dopamine EC80; hits give low values; activity change, negative = inhibition, % at 10 µM; in the data active = activity change below about -30%; also: % is scaled to controls: 0 for no effect and ±100 for the full control effect
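After overnight tetracycline induction at 30 C, force-coupled D1 HEK293 cells took up a no-wash calcium dye at room temperature. Compounds were added and monitored 180 s, and the response to EC80 dopamine was then recorded.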
GRP78 ERSR act: inducers of ER stress response in human glioma cells. U87-MG GRP78 promoter luciferase reporter, 16 h. Potency, µM, without a hit: at the top dose activation, usual class: activators. hit rate 0.02% among 420,000; active = well fitted activation curve with a large enough effect; also: potency is read from the fitted curve at half-maximal effect; series mostly up to about 76 µM; % of control where 0% means no effect; nearly all actives have a fitted effect of over 35% in size
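ERSR induction read as luciferase luminescence (Bright-Glo, 10 min at room temperature) in stably transfected human U87-MG glioma cells exposed to compounds for 16 h, using GRP78 as sensor.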
D1 PAM: human D1 dopamine receptor positive modulation; hit rate 0.036% among 360,000; AID 504651; potentiation, % at 10 µM; HEK293 TREx D1 cells, calcium flux, dopamine EC20 potentiation; in the data active = potentiation above about 30%; also: 0% is about no effect
D1 agonist: activates the human D1 dopamine receptor; P21728; HEK293 T-REx D1 cells, calcium flux, agonist mode; activation, % at 2 µM; hit rate 1% among 360,000; AID 504660; also: 0% is about no effect
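Inducible HEK293 T-REx D1 cells, force-coupled to calcium signalling, were plated at 4000 cells/well with tetracycline and held overnight at 30 C. After no-wash calcium dye loading, compound-evoked calcium rise over 180 s flagged agonists.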
TRHR ag: agonists of human TRH receptor | P34981 | TRHR cells, calcium flux fluo-8, FDSS agonist mode | activation, % at 2 µM | hit rate 0.18% among 360,000 | AID 493084; also: 0% is about no effect
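Agonist-mode FDSS calcium read (Ex 480/Em 530, 1 s cycles) in 1536-well TRHR cells with fluo-8 dye, after 10-cycle baseline and 23 nL compound addition; TRH at EC20 (10 nM final) added afterwards for the enhancer phase.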
* = called active by the depositor; nt = no result given. Rule as the data show it, unless noted: active = activation above about 30%; inactive = the rest.

SMILES	TRHR PAM	D1 antag	GRP78 ERSR act	D1 PAM	D1 agonist	TRHR ag
CCCOc1ccc(C(=O)CCC(=O)Nc2ccc(N3CCN(C)CC3)cc2)cc1	2.2	-79.5*	2.0%	-19.9	4.7	-0.2
Cc1ccc(Cn2c(CO)cnc2SCC(=O)Nc2cccc(F)c2)cc1	-3.3	2.9	-2.1%	-0.2	2.4	0.3
CC(/C=N/NC(=O)c1nn(C)c(C)c1Br)=C\c1ccccc1	-3.0	-9.7	3.1%	-6.0	2.0	-1.2
CC(=O)Nc1cc(-c2ccc(C(=O)NC3CC3)cc2)cn2c(-c3ccc(F)c(Cl)c3)cnc12	nt	nt	13.7%	nt	nt	nt
Cc1nnc(SCc2cc(=O)n3cccc(C)c3n2)s1	5.6	-47.0*	-5.0%	2.2	-0.5	0.0
CCc1ccccc1NC(=O)c1cccc(NC(=O)/C=C/c2ccco2)c1	-5.1	-36.1*	6.4%	-17.7	8.9	-1.1
CSc1cc2c(s1)c1cnn(Cc3ccccc3F)c(=O)c1n2C	-7.9	7.0	nt	38.2*	4.1	-0.9
Cc1ccc(-n2c(SCc3ccccc3)nc3c([nH]c4ccccc43)c2=O)cc1	-0.3	-33.4*	-3.5%	-0.9	-1.1	0.4
O=S(=O)(c1ccc(F)cc1)N1CCN(c2nc(-c3ccccc3)nc3ccccc23)CC1	nt	nt	-0.7%	nt	nt	nt
C[C@@H]1OC(OC2CC[C@@]3(C)C(CC[C@@]4(C)C3CC=C3C5CC(C)(C)CC[C@]5(C(=O)OC5OCC(O)[C@@H](O)[C@@H]5OC5O[C@@H](C)[C@H](O[C@H]6OC(CO)C(O)C(O)C6O)C(O)C5O)C(O)C[C@@]34C)C2(C)C)C(O)C(O)[C@H]1OC1OCC(O)C(O)[C@H]1O (stereo partly specified)	nt	nt	-11.5%	nt	nt	nt
OCC1CCCN(c2nc(CN3CCCCC3)nc3scc(-c4ccccc4)c23)C1 (stereo unspecified)	4.1	-9.6	-0.5%	-1.6	2.7	0.2
O=C(O)CCN(CCC(=O)O)c1ccccc1	4.6	-92.7*	-6.2%	-3.7	1.5	0.5
CC(C)CNc1nc(NC(C)(C)C)nc(Oc2ccc(=O)n(-c3ccccc3)n2)n1	2.8	15.6	-1.8%	0.7	-0.2	-1.2
CCc1ccc(CN2CCC(n3nccc3NC(=O)c3ccccc3C)CC2)cc1	8.3	-6.3	-9.4%	-3.5	15.3	1.8
COC(c1ccccc1Br)C(C)/C=C/CCO (stereo unspecified)	nt	nt	-4.4%	nt	nt	nt
CC1(C(=O)O)CCCN(C(=O)c2cc3ccccc3s2)C1 (stereo unspecified)	nt	nt	-1.1%	nt	nt	nt
O=C(CCCOc1ccccc1)Nc1nncs1	-1.9	-34.7*	-0.7%	-3.3	2.9	-0.7
Cc1ccc(CNC(=O)c2cnc3c(-c4ccc(F)cc4)c(C)nn3c2C)o1	-5.9	-42.8*	-3.8%	-8.6	1.7	-0.6
O=C(COC(=O)CNC(=O)c1ccc(Cl)cc1Cl)NCc1ccco1	4.1	-0.4	-3.1%	0.6	-0.1	-0.3
O=C(N/N=C\c1ccc(-c2ccccc2[N+](=O)[O-])o1)C1COc2cc3ccccc3cc2O1 (stereo unspecified)	-3.2	-4.7	-1.8%	-2.8	1.7	0.1
O=C(NCCc1ccccc1)/C(=C\c1cccc([N+](=O)[O-])c1)NC(=O)c1ccco1	-0.2	-34.1*	-3.7%	-3.9	3.5	-1.4
CCCOc1ccc(CCc2n[nH]c(=S)n2Cc2ccccc2)cc1	-2.8	-43.3*	-8.8%	-2.8	3.7	-0.2
Fc1ccc(CNc2cc(-c3ccccc3)nc3nncn23)cc1	4.1	-5.6	-2.6%	1.3	7.9	-1.4
Cc1cccc(C(=O)NNc2ncnc3c2cnn3-c2ccc(C)cc2C)c1	-1.5	2.2	-1.9%	7.2	-2.6	-0.4
Fc1cccc(Cl)c1CSc1nnnn1-c1ccc2c(c1)OCO2	-11.1	-32.1*	-1.8%	-5.6	7.7	0.0
SMILES	TRHR PAM	D1 antag	GRP78 ERSR act	D1 PAM	D1 agonist	TRHR ag
CN1CCN(C(=O)c2ccc(COc3ccc(Cl)cc3Cl)cc2)CC1	3.5	-54.5*	0.5%	-8.9	25.9	3.3
C/C(=N\NC(=S)NCC(C)(C)C)c1cc(F)cc(F)c1O	7.4	-84.9*	1.9%	-11.4	21.5	1.2
Cc1cccc(N2CCN(S(=O)(=O)c3ccc4c(c3)CCN4C(=O)CCC(=O)O)CC2)c1C	4.8	2.0	-7.1%	7.5	2.4	0.2
COC(=O)C1CCN(c2nc3ccccc3nc2C(C#N)C(=O)NCCc2ccccc2)CC1 (stereo unspecified)	3.9	-35.3*	-3.1%	-1.1	2.4	0.9
CC(C)COc1ccc(CC(=O)NO)cc1	nt	nt	-1.5%	nt	nt	nt
Cc1ccc2nc(NCc3ccccc3)c(C=NCc3ccccc3)c(=O)n2c1	-0.2	2.8	5.7%	-2.2	23.3	0.6
CSc1ncc(Cl)c(C(=O)Nc2c(C(=O)c3ccc(Cl)cc3)oc3ccccc23)n1	47.3*	0.6	-3.3%	-1.4	2.5	0.2
O=C(C[C@H]1C/C=C\CC[C@H](Cc2ccc(F)cc2)C(=O)OC[C@H]2CCCN2C1=O)NCCO	nt	nt	-0.9%	nt	nt	nt
CN1CCN(CC(=O)N2CCn3c4c(c5cc(C6CCCCC6)ccc53)CCCC42)CC1 (stereo unspecified)	4.6	-37.9*	-13.1%	-15.6	25.1	2.3
CNCCC=C1c2ccccc2CCc2ccccc21	-3.7	-78.8*	-12.2%	-5.3	21.0	0.9
